# Reference: PubChem BioAssay AID1851 (National Center for Advancing Translational Sciences (NCATS), 2009)
# Values joined by “and” are separate entries in the source; they are usually repeats but may differ in a detail not shown here. Equal values may be shown once. Among all 16,000 compounds or so, about 5,700 (36%) were called active. About 24% were inconclusive and are not listed. Calls come from the whole dose curve; as a rule, active = well fitted curve in the direction sought with a large enough effect; inconclusive = small, poorly fitted or top-dose-only effect, or effect the other way; inactive = no such curve, though single readings can be large or run the other way. The list shows a part of the results.
# Molecular target: Cytochrome P450 1A2 (Homo sapiens) (UniProt P05177)
# Assay: Cytochrome panel assay with activity outcomes
# Settings: recombinant CYP, pro-luciferin dealkylation, luminescence, p450-cyp1a2; series mostly up to 57.1 µM
# Cytochrome P450 1A2 (Homo sapiens), sequence (P05177 whole entry, looked up): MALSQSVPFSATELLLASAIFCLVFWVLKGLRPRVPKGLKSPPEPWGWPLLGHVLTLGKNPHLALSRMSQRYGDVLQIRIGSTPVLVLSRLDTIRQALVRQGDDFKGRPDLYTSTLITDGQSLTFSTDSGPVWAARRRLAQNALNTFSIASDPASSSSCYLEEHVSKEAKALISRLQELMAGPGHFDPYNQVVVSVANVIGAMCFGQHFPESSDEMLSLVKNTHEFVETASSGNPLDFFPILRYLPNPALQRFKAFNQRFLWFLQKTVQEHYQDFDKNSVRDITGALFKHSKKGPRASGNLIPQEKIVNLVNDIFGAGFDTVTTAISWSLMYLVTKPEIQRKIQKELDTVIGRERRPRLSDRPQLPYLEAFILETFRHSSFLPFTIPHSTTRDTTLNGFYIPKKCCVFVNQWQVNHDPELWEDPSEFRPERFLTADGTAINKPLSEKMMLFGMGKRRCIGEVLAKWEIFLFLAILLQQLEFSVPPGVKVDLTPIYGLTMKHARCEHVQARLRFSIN
row,Compound,AC50
1,COCCCNC(=O)C(=O)N/N=C/c1ccc(OCC(=O)Nc2cccc(Cl)c2C)c(OC)c1,inactive
2,COc1ccccc1-c1ccc2ncnc(N3CCOCC3)c2c1,0.631 µM (active)
3,COc1ccc(-n2c(=O)c(C)nc3cnc(N(C)C)nc32)cc1,6.31 µM (active)
4,O=S(=O)(c1ccccc1)N1CCC2(CCN(Cc3nccs3)CC2)CC1,inactive
5,CCc1ccc(N(C(=O)c2ccoc2C)C(C(=O)NC2CCCC2)c2ccc(OC)cc2)cc1 (configuration not stated),inactive
6,CNc1nc(-c2ccccc2Cl)nc2ccccc12,0.126 µM (active)
7,COC(=O)c1cc(-c2ccccc2)sc1NC(=O)CN1C(=O)c2ccccc2C1=O,0.708 µM (active)
8,COc1ccc(/C=N/NC(=O)c2ccn[nH]2)cc1COc1ccc(F)cc1,8.91 µM (active)
9,CCNc1ncc2nc(-c3ccccc3)c(=O)n(Cc3cccs3)c2n1,0.316 µM (active)
10,COC(=O)N[C@H](c1ccccc1)[C@@]1(C)C[C@@H]1[C@@H](C)C(=O)Nc1ccc2ccccc2c1,12.6 µM (active)
11,CN(C/C=C\c1ccccc1)Cc1cccc2ccccc12,2 µM (active)
12,CCN(CC)CCC[C@H](C)Nc1c2ccc(Cl)cc2nc2ccc(OC)cc12,2 µM (active) and 1 µM (active)
13,COC(=O)[C@@]1(Cc2ccc(F)cc2)[C@H]2c3cc(C(=O)N(C)C)n(Cc4ccc(C)c(F)c4F)c3C[C@H]2CN1C(=O)c1ccccc1,inactive
14,CCn1c(COc2ccc(OC)cc2)nc2ccccc21,14.1 µM (active)
15,NCCCCN,inactive
16,COc1ccc(-c2nnn(Cc3nc(N)nc(N4CCOCC4)n3)n2)cc1OC,inactive
17,CC(C)Sc1cc(N2CCOCC2)nc(-c2ccc(Cl)cc2)n1,5.62 µM (active)
18,CCOC(=O)C1=C(CSc2nc3ccccc3s2)NC(=O)NC1c1cc(C)ccc1C (configuration not stated),inactive
19,CCc1c(C)nc2ncnn2c1NCCc1ccc(OC)cc1,15.8 µM (active)
20,CC(=O)N1CCC2(CC1)CCN(c1ccncc1)CC2,inactive
21,O=C(NCc1ccccc1)c1cccc(COc2cccc(Cl)c2)c1,17.8 µM (active)
22,COc1ncc2ncc(=O)n(Cc3ccc(F)cc3)c2n1,12.6 µM (active)
23,Fc1ccc(-c2ccnc3nc(N4CCOCC4)nn23)cc1,10 µM (active)
24,C(=C\c1nnc(-c2cccs2)o1)/c1ccccc1,2.51 µM (active)
25,CN1CCC(=C2c3ccccc3CC(=O)c3sccc32)CC1,inactive
26,Cc1cc(C(F)F)n2nc(C(=O)Nc3sc4c(c3C#N)CCC(C)C4)nc2n1 (configuration not stated),inactive
27,CC(C)(CS)C(=O)N1CCC[C@H]1C(=O)O,inactive
